The whole screen tested about 48,000 compounds, of which about 13,000 (27%) showed an effect of 50% or more. The list shows a part of the results.
Each compound was assayed on Wolbachia pipientis (assay: Anti-Wolbachia Cell-Based Screen). Settings: 5 µM.
Format: functional
Design: scale not given: in the data most compounds retested in dose-response had high values

Row | SMILES | Percent Effect [%]
1 | CCn1c(C(=O)N2CCN(CC(C)O)CC2)cc2ccccc21 (stereo not given) | -3.08
2 | CC(C)NC(=O)N1CCC2(CC1)Cc1ccccc1CNC2=O | 106.4
3 | Cc1cc(N2CCCC2c2cnccn2)ncn1 (stereo not given) | -8.281
4 | Cc1ncsc1CN1C[C@@H](OCC(=O)N(C)C)[C@H]2OCCC[C@H]21.O=C(O)C(F)(F)F | -4.628
5 | Cn1cc(N2C(=O)C[C@@H]3[C@@H]2CCN3C(=O)c2ccco2)cn1 | -4.812
6 | CN1CCC(N(C)C(=O)c2cnn(-c3cc(F)ccc3F)c2N)CC1 | 123.1
7 | CCC/C=C/c1ccc(CN2CCCC2)cn1 | -3.861
8 | CS(=O)(=O)c1cccc(S(=O)(=O)NC(=O)CC2CCCCC2)c1 | -9.509
9 | CCc1ccc(NC(=O)C2OC(c3cccs3)=NN2C(C)=O)cc1 (stereo not given) | 3.495
10 | COCCCN1CC2(CCCCN2C(=O)COC)CC1=O (stereo not given) | -19.41
11 | Cc1nc(C#N)c(N2CCC(c3nc(-c4ccccc4)no3)CC2)o1 | 4.008
12 | Cc1cccc(-c2nnc(C(C)NCCn3cc(C)cn3)o2)c1 (stereo not given) | -10.86
13 | CC(O)CNCc1ccccc1C(F)(F)F.Cl (stereo not given) | -7.899
14 | CCc1ccc(CCC(=O)N2CCC(=O)Nc3cccnc32)cc1 | -4.556
15 | CC(C)[C@@H]1CN(Cc2ccccc2C#N)C[C@H]1N(C)C | 11.57
16 | COCC1CN(Cc2ccc(C)o2)Cc2ncn(CC3CC3)c21 (stereo not given) | 4.542
17 | CCc1ccccc1CN1CCN(Cc2ncc[nH]2)[C@H]2CS(=O)(=O)C[C@H]21 | 21.76
18 | Cc1ccc(NC(C)C(=O)NCc2cccs2)cc1C (stereo not given) | -16.27
19 | Fc1cnc(N2CC[C@@H](N3CCOCC3)[C@@H]2Cc2cccnc2)nc1.O=C(O)C(F)(F)F.O=C(O)C(F)(F)F | -8.935
20 | O=C(NCCCN1CCOCC1)C(OC1CCCC1)c1ccccc1 (stereo not given) | -5.979
21 | CSc1ccc(OC(C)C(=O)Nc2cc(C)n[nH]2)cc1 (stereo not given) | -10.9
22 | Cc1noc(CCNS(=O)(=O)N2CCCC2c2ccc(C)o2)n1 (stereo not given) | 4.735

Row | SMILES | Percent Effect [%]
23 | CCc1csc(C2CCCN(C(=O)c3ccncc3)C2)n1 (stereo not given) | 12.22
24 | O=C(c1cscn1)N1CC[C@@H]2[C@@H]1CCN2c1ccccn1 | -2.894
25 | Cc1ccccc1OCCC(=O)N(C)Cc1c(C)noc1C | -17.09
26 | CC1c2ccsc2CCN1Cc1cc2c(cc1O)OCO2 (stereo not given) | 137.7
27 | CCC(C)(C)NC(=O)C[S+]([O-])Cc1csc(C2CCCC2)n1 (stereo not given) | -6.862
28 | CC(C)OCCNC(=O)C1CCC(=O)N(C2CCCC2)C1 (stereo not given) | -13.5
29 | Cc1ccc(CNC2CCc3[nH]c(=O)ccc3C2)cc1C.O=C(O)C(F)(F)F (stereo not given) | 104.8
30 | COC(=O)c1cccn1C1CCN(Cc2nc3ccccc3o2)CC1 | 118.1
31 | CCc1c(C)nc(N)nc1NCCSCc1[nH]cnc1C | -21.58
32 | FC(F)(F)c1cc(C2CCCN(c3cnccn3)C2)n2ccnc2n1 (stereo not given) | 112.2
33 | Nc1nc2nc(C3CCCN(C(=O)c4cncs4)C3)ccc2s1 (stereo not given) | 108.5
34 | CCC(CNC(=O)c1nc(=O)[nH][nH]1)Oc1cccc(F)c1 (stereo not given) | 12.08
35 | CN(Cc1cscn1)C1CCCN(c2cccnn2)C1 (stereo not given) | 95.91
36 | O=C(CN1CCCC1c1nc(Cc2ccc(F)cc2)no1)NC1CC1 (stereo not given) | 6.491
37 | Cc1ccccc1-c1noc(-c2ccc(NCC3COCCO3)nc2)n1 (stereo not given) | 87.55
38 | CO[C@H]1CNC[C@@H]1NC(=O)c1cc(C)nc2ccc(C)cc12 | -4.766
39 | CSCC(C)(O)CNC(=O)c1ccc(F)cc1Cl (stereo not given) | 16.17
40 | CCc1noc(C(C)N(C)Cc2ccc(OC)c(OC)c2)n1 (stereo not given) | 9.709
41 | CN(Cc1cccnc1)Cc1cncc2c1CCN(Cc1ccoc1)C2.Cl.Cl.Cl | 98.31
42 | CCN(CC(C)C#N)C(=O)CSc1ccc(C(F)(F)F)cn1 (stereo not given) | -16
43 | CN1CCN(CC2CC2)C(=O)c2cnc(N3CC[C@@H](O)C3)nc21 | -2.603
44 | CCN(Cc1cc(F)c(OC)c(Cl)c1)Cc1noc(CC(C)C)n1 | -0.0931

Row | SMILES | Percent Effect [%]
45 | CN(C)C(=O)c1cc2c(nc1NCC1CC1)CCN(CC1CC1)CC2 | 87.77
46 | CN(C)C(=O)COCC1CN(CC2CCOCC2)Cc2ncn(C)c21 (stereo not given) | 99.32
47 | COCC1c2c(cnn2CC2CC2)CCN1Cc1ccsc1.O=C(O)C(F)(F)F.O=C(O)C(F)(F)F (stereo not given) | 107.6
48 | CCS(=O)(=O)c1ccc2oc([C@H]3CCN(Cc4ccncc4)C3)nc2c1 | -3.63
49 | COc1ccccc1C(=O)N(Cc1nc(C)cs1)CC1CCCO1 (stereo not given) | -4.042
50 | CCc1nnsc1C(=O)N1CCN(CC(O)CC)CC1 (stereo not given) | -1.027
51 | Cc1ccc(CC(=O)N2CCC(c3nnc4n3CCC4)CC2)cc1 | -4.36
52 | COc1ccc(-c2ccccc2CCN)c(OC)c1OC | -10.47
53 | Cc1noc(C)c1CC(=O)OCC(=O)N1CCc2sccc2C1 | 3.916
54 | CN(CCc1cccs1)C1CCCN(Cc2noc(C3CC3)n2)C1 (stereo not given) | -17.24
55 | Cc1nc(C)c(C(=O)N2CCc3c(Cl)cccc32)o1 | -6.606
56 | O=S(=O)(N1CCCC1)N1CCc2sccc2C1 | -2.678
57 | CCOc1ccccc1C(=O)N1CCn2c(nnc2C(F)(F)F)C1 | -4.293
58 | CC(=O)N(CCc1ccccc1)CC(=O)Nc1ccccc1C#N | -7.598
59 | Cc1ccnc2c1NC(=O)CN2C(=O)CCc1ccccc1 | 5.988
60 | COc1c(C2CCCN2C(=O)c2cnc[nH]2)c(C)nn1C (stereo not given) | 99.16
61 | CN(C)C1COC2(CCN(C(=O)c3cccnc3)CC2)C1 (stereo not given) | -11.3
62 | CCNc1ncc(CN2C[C@@H](CN3CCC(CO)CC3)[C@@H](CO)C2)cn1 | 12.05
63 | COC(=O)C1C=CCN1C(=O)c1cc(COc2ccccc2)[nH]n1 (stereo not given) | 114.9
64 | O=C(NC[C@H]1OC[C@@H]2CN(Cc3ccco3)CC[C@@H]21)c1cscn1.O=C(O)C(F)(F)F | 98.96
65 | CNc1cncc(C2CCCN2Cc2ccnc(N3CCCC3)n2)n1 (stereo not given) | 113.8

Reference: ChEMBL document CHEMBL3988442, “University of Dundee, Small-Polar-MMV Screening Library” (2021)
